Experimental data taken from PubChem BioAssay (Tox21).
Inconclusive results are not listed. Activity calls are given as the source filed them. Unless noted, the call rests on the fitted dose curve; in most records, active means well fitted curve in the direction sought with a large enough effect in the repeat runs; inconclusive means weak or mixed curves; inactive means no such curve, though single readings can be large; an effect the other way counts as inactive or inconclusive.

Legend:
[1] = A CellTox Green Cytotoxicity Assay to monitor cytotoxicity in HepG2 cells - 8 hour (AID 1224890); settings: CellTox Green fluorescence; series mostly up to 76.8 µM; further: nearly all actives have a fitted effect of over 45% in size; further: potency means the concentration at half of the fitted maximal effect
Procedure, shortened: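 Read-out is fluorescence of a cyanine dye excluded from live cells that stains DNA of dead HepG2 cells, with signal proportional to cytotoxicity. Plates were read at 0, 8, 16, 24, 32 and 40 h after compound addition.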

[2] = qHTS assay to identify small molecule phospholipidosis (PLD) inducers (AID 1259344; active means well fitted curve in the direction sought with a large enough effect; an effect the other way counts as inactive or inconclusive); settings: HepG2 phospholipidosis, LipidTOX Red imaging, 24 h; series mostly up to 38.3 µM
Procedure, shortened: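 HepG2 cells on collagen I, attached 4 h at 37 C, were co-treated with compound and LipidTOX Red dye for 24 h at 37 C, then fixed with paraformaldehyde plus Hoechst 33342 and imaged by high-content microscopy for phospholipid accumulation.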

[3] = qHTS assay to identify small molecule HDAC inhibitors (AID 1259364); settings: HCT-116 HDAC-Glo I/II luminescence, 2 h; series mostly up to 92.4 µM; further: nearly all actives have a fitted effect of over 45% in size; further: potency means the concentration at half of the fitted maximal effect; on activity change, negative = inhibition: top concentration of the series differs between compounds
Procedure, shortened: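 Luminescence from a cell-permeant luminogenic class I/II HDAC substrate reports endogenous deacetylase activity in intact HCT-116 cells treated with compounds for 2 h.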

[4] = qHTS assay to identify small molecule HDAC inhibitors - cell viability counter screen (AID 1259365); settings: HCT-116 viability, CellTiter-Glo ATP luminescence, 2 h; series mostly up to 92.4 µM; further: nearly all actives have a fitted effect of over 50% in size; further: potency means the concentration at half of the fitted maximal effect
Procedure, shortened: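 Viability readout: CellTiter-Glo luminescence. Wild-type HCT-116 cells, 2hr compound treatment following overnight attachment at 37 C.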

[5] = qHTS assay to identify small molecule agonists of the sonic hedgehog signaling (Shh) pathway - cell viability counter screen (AID 1259366); settings: NIH/3T3 Gli1-Luc viability, CellTiter-Fluor, 24 h; series mostly up to 92.4 µM; further: nearly all actives have a fitted effect of over 50% in size; further: potency means the concentration at half of the fitted maximal effect
Procedure, shortened: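 Viability measured fluorometrically (CellTiter-Fluor, 1hr, 37C) in 3T3 Gli1-Luc reporter cells after 23hr compound exposure within a 24hr incubation at 37C/5% CO2.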

[6] = qHTS assay to identify small molecule antagonists of the sonic hedgehog signaling (Shh) pathway - cell viability counter screen (AID 1259367); settings: NIH/3T3 Gli1-Luc viability, CellTiter-Fluor, 24 h; series mostly up to 92.4 µM; further: nearly all actives have a fitted effect of over 55% in size; further: potency means the concentration at half of the fitted maximal effect
Procedure, shortened: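 NIH/3T3-derived Gli1-Luc reporter cells (2,000 per well) rested 4 hr at 37 C, then received DMSO compounds plus conditioned medium. After 23 hr of treatment, CellTiter-Fluor was added for 1 hr at 37C and fluorescence read.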

[7] = qHTS assay to identify small molecule antagonists of the androgen receptor (AR) signaling pathway using the MDA cell line in the presence of 0.5 nM R1881 - cell viability counter screen (AID 1259242); settings: MDA-kb2 viability, CellTiter-Fluor protease fluorescence, 16 h; series mostly up to 92.4 µM; further: nearly all actives have a fitted effect of over 45% in size; further: potency means the concentration at half of the fitted maximal effect
Procedure, shortened: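 Counter screen for cytotoxicity run in the same wells as the AR antagonist reporter screen: MDA-kb2 cells were treated 16 hr with test compounds and 0.5 nM R1881, then live-cell protease activity was measured by fluorescence.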

[8] = target: Estrogen receptor (Homo sapiens) (UniProt P03372); test: qHTS assay to identify small molecule antagonists of the estrogen receptor alpha (ER-alpha) signaling pathway using the BG1 cell line in the presence of 0.1 nM 17-beta-estradiol (AID 1259244); settings: VM7Luc4E2 (BG1) ERE-luciferase, antagonist mode, 0.1 nM E2, 22 h; series mostly up to 92.4 µM; further: nearly all actives have a fitted effect of over 50% in size; further: potency means the concentration at half of the fitted maximal effect
Chain of Estrogen receptor (Homo sapiens) (P03372 whole entry, looked up): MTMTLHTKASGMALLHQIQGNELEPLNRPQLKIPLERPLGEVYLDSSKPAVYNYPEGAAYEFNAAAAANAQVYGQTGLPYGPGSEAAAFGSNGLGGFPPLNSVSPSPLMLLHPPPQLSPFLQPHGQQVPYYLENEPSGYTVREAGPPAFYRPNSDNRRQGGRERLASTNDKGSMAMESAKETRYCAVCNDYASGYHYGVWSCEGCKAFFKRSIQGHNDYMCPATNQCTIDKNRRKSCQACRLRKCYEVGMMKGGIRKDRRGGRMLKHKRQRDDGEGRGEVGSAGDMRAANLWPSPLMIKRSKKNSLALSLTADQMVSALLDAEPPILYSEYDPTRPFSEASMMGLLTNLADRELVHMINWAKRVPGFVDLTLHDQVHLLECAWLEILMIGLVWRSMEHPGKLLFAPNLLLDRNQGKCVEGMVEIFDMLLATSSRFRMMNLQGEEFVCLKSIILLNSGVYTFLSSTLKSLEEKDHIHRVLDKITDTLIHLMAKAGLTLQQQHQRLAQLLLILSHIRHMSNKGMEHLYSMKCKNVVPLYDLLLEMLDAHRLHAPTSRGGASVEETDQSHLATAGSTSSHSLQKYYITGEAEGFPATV
Procedure, shortened: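 Cells: VM7Luc4E2, endogenous ER-alpha, 4x ERE-luc stable. Pre-culture 5 d, phenol red-free, charcoal-stripped FBS. Plated 24 h, compound + E2 0.1 nM final, 22 h 37C/5% CO2. Readout ONE-Glo luminescence.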

[9] = target: Androgen receptor (Homo sapiens) (UniProt P10275); test: qHTS assay to identify small molecule antagonists of the androgen receptor (AR) signaling pathway using the MDA cell line in the presence of 0.5 nM R1881 (AID 1259243); settings: MDA-kb2 MMTV-luciferase, R1881 0.5 nM, 16 h; series mostly up to 92.4 µM; further: nearly all actives have a fitted effect of over 50% in size; further: potency means the concentration at half of the fitted maximal effect
Chain of Androgen receptor (Homo sapiens) (P10275 whole entry, looked up): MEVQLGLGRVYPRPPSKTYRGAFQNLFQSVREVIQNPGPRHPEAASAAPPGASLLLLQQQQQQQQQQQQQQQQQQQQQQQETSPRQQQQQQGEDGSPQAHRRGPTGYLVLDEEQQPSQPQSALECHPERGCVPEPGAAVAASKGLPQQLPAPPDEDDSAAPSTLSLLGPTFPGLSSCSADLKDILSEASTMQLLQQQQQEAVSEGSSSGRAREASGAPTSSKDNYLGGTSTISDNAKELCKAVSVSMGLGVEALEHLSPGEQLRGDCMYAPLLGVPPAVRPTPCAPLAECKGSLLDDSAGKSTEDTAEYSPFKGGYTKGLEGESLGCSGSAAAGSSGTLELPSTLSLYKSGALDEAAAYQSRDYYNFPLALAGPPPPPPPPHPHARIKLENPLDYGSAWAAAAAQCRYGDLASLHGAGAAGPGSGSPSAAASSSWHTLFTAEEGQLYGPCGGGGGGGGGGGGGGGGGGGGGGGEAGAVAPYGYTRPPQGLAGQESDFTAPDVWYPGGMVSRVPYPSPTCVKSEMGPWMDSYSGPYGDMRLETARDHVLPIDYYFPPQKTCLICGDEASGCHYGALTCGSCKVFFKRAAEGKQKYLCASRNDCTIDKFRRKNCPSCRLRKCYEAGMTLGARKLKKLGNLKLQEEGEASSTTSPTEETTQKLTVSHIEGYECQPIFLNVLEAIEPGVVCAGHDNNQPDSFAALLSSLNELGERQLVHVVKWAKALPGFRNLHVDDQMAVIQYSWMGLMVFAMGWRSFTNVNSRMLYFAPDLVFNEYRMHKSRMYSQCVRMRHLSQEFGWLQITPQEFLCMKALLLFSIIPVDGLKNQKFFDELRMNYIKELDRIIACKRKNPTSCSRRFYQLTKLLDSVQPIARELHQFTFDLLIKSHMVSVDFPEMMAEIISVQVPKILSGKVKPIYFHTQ
Procedure, shortened: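 Luciferase luminescence is the read-out: compounds are tested for suppressing 0.5 nM R1881-driven MMTV reporter activity in MDA-kb2 cells after 16 hr at 37C.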

[10] = qHTS assay to identify small molecule antagonists of the estrogen receptor alpha (ER-alpha) signaling pathway using the BG1 cell line in the presence of 0.1 nM 17-beta-estradiol - cell viability counter screen (AID 1259241); settings: VM7Luc4E2 (BG1) viability, CellTiter-Fluor protease, 22 h, 0.1 nM estradiol agonist added; series mostly up to 92.4 µM; further: nearly all actives have a fitted effect of over 40% in size
Procedure, shortened: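 The cell line endogenously expresses full-length ER-alpha and carries four EREs driving luciferase. Cells are cultured 5 days hormone-free, treated 22 hr with compounds and 0.1 nM estradiol, then viability is read by fluorescence.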
On the % scale 0 is the no-effect control and ±100 the full control effect.

Cc1cc(=O)c2c(O)c3c(O)cc(=O)c4c3c3c(cc(O)c1c23)C(C)(C)C=4O
inactive: Potency [2] | activity change, negative = inhibition [3] 3.66% [at 19 µM] | activity change, negative = cytotoxicity [4] 2.88% [at 19 µM] | viability change, negative = cytotoxic [5] 17.6% [at 19 µM] | viability change, negative = cytotoxic [6] -14.6% [at 19 µM]
active: Potency [1] 4.65 µM

FC(F)(F)c1ccccc1Cl
inactive: Potency [1] | Potency [7] | Potency [8] | Potency [3] | Potency [4] | Potency [5] | Potency [6]

CC(C)(c1ccccc1)c1ccccc1
inactive: Potency [1] | Potency [7] | Potency [3] | Potency [4] | Potency [5] | Potency [6]

O=[N+]([O-])c1ccc(Nc2ccc(Nc3ccccc3)c(S(=O)(=O)O)c2)c([N+](=O)[O-])c1
inactive: Potency [1] | Potency [3] | Potency [4]

CC(C)=CCC/C(C)=C/CC/C(C)=C/C(=O)OCC(=O)[C@@]1(O)CC[C@H]2[C@@H]3CCC4=CC(=O)C=C[C@]4(C)[C@H]3[C@@H](O)C[C@@]21C
active: Potency [8] 26.6 µM
inactive: Potency [1] | Potency [9] | Potency [3] | Potency [4] | Potency [5] | Potency [6]

CC(=O)OCCN(CCOC(C)=O)c1ccc(N=Nc2ccc([N+](=O)[O-])cc2C#N)cc1
inactive: Potency [1]
active: Potency [7] 54.5 µM | Potency [3] 27.3 µM | Potency [4] 24.3 µM | Potency [5] 48.6 µM | Potency [6] 54.5 µM

CN1CCCC(CC2c3ccccc3Sc3ccccc32)C1 (configuration not stated)
inactive: Potency [10] | Potency [8] | Potency [3] | Potency [4]

COc1cc(N)c(Cl)cc1C(=O)NC1CCN(CCCOc2ccc(F)cc2)CC1OC (configuration not stated)
inactive: Potency [1] | Potency [7] | Potency [2] | Potency [3] | Potency [4] | Potency [6]

O=C(OCC(O)CO)c1ccccc1Nc1ccnc2cc(Cl)ccc12 (configuration not stated)
inactive: Potency [10] | Potency [7] | Potency [8] | Potency [2] | Potency [3] | Potency [4]
active: Potency [5] 29.8 µM | Potency [6] 29.8 µM

CCCCN1CCCC1C(=O)Nc1c(C)cc(C)cc1C (configuration not stated)
inactive: Potency [10] | Potency [7] | Potency [8] | Potency [2] | Potency [3] | Potency [4] | Potency [5]

CN1C(=O)N(c2ccccc2Br)Cc2cnc(Nc3ccc4c(c3)OCC(CO)O4)nc21 (configuration not stated)
inactive: Potency [1] | Potency [3] | Potency [4]
active: Potency [8] 48.6 µM | Potency [5] 0.193 µM | Potency [6] 1.72 µM

C[C@@]12CCC[C@H]1[C@@H]1CC[C@H]3C[C@@H](O)CC[C@]3(C)[C@H]1CC2
inactive: Potency [1] | Potency [7] | PLD induction [2] 17.2% [at 7.66 µM] | Potency [3] | Potency [4] | Potency [5] | Potency [6]

COc1cc(C(=O)NC2CCN(C)CC2)ccc1Nc1ncc2c(n1)N(C1CCCC1)CC(F)(F)C(=O)N2C
active: Potency [1] 50.4 µM | Potency [8] 2.81 µM | Potency [5] 5.6 µM | Potency [6] 0.791 µM
inactive: Potency [9] | Potency [3] | Potency [4]

CCOC(=O)OC(C)OC(=O)[C@@H]1N2C(=O)[C@@H](NC(=O)[C@H](N)c3ccccc3)[C@H]2SC1(C)C (some centres not stated)
inactive: Potency [1] | Potency [7] | Potency [2] | Potency [3] | Potency [4] | Potency [5] | Potency [6]

COc1cc(Nc2c(C#N)cnc3cc(OCCCN4CCN(C)CC4)c(OC)cc23)c(Cl)cc1Cl
inactive: Potency [10] | Potency [2] | Potency [3] | Potency [4] | Potency [6]
active: Potency [7] 29.8 µM | Potency [5] 29.8 µM

CC(CC1c2ccccc2CCc2ccccc21)CN(C)C (configuration not stated)
inactive: Potency [1] | Potency [3] | Potency [4] | Potency [5] | Potency [6]

Cc1cc(O)ccc1O
active: Potency [5] 13.8 µM
inactive: Potency [1] | Potency [7] | Potency [3] | Potency [4]

CCCCCCCCN
inactive: Potency [1] | Potency [7] | Potency [3] | Potency [4] | Potency [5] | Potency [6]

CCC(C)COC(C)=O (configuration not stated)
inactive: Potency [1] | Potency [7] | Potency [8] | Potency [3] | Potency [4] | Potency [6]

CNC(=O)c1cnn(-c2nc(N)c3ncn([C@@H]4O[C@H](CO)[C@@H](O)[C@H]4O)c3n2)c1
inactive: Potency [1] | Potency [7] | Potency [8] | Potency [3] | Potency [4] | Potency [6]

CN(C(=O)CN(CCO)CC(=O)N(C)C(C)(C)Cc1ccccc1)C(C)(C)Cc1ccccc1
inactive: Potency [10] | Potency [7] | Potency [2] | Potency [3] | Potency [4]

CO/N=C(/C(=O)N[C@@H]1C(=O)N2C(C(=O)O)=C(COC(N)=O)CS[C@H]12)c1ccco1
inactive: Potency [1] | Potency [7] | Potency [2] | Potency [3] | Potency [4] | Potency [6]

COc1ncnc(NS(=O)(=O)c2ccc(N)cc2)c1OC
inactive: Potency [10] | Potency [7] | Potency [8] | Potency [2] | Potency [3] | Potency [4] | Potency [5] | Potency [6]

O=C1c2ccccc2C(=O)c2c(O)c(O)cc(O)c21
inactive: Potency [1] | Potency [3] | Potency [4]

COC(=O)c1nc(Cl)c(Cl)nc1N
inactive: Potency [10] | Potency [4]
active: Potency [5] 10.6 µM | Potency [6] 5.31 µM

O=C1CCCCCCCCCCOCCCCO1
inactive: Potency [1] | Potency [7] | Potency [3] | Potency [4] | Potency [5] | Potency [6]

Nc1nc2ccc([N+](=O)[O-])cc2s1
active: Potency [1] 49 µM | Potency [9] 6.86 µM | Potency [3] 17.7 µM
inactive: Potency [2] | Potency [4]

CCCC(C(=O)OCCN(CC)CC)(c1ccccc1)c1ccccc1
inactive: Potency [1] | Potency [8] | Potency [3] | Potency [4] | Potency [6]

CN1C(C(=O)Nc2ccccn2)=C(O)c2sccc2S1(=O)=O
inactive: Potency [1] | Potency [7] | Potency [8] | Potency [3] | Potency [4] | Potency [5] | Potency [6]

CCOC(=O)c1ccc(O)c(O)c1
inactive: Potency [10] | Potency [7] | Potency [8] | Potency [3] | Potency [4] | Potency [5] | Potency [6]

CC(CN(C)C)C(C)(O)Cc1ccc(Cl)cc1 (configuration not stated)
inactive: Potency [10] | Potency [7] | Potency [9] | Potency [8] | Potency [2] | Potency [3] | Potency [4] | Potency [5] | Potency [6]
